Screening data (PubChem)
Plk1 PBD FP: Plk1 (human) PBD binding inhibition; Plk1 PBD phosphopeptide binding, fluorescence polarization; inhibition, %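 (tested at about 20 µM)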; 0.13% of 97,000 active; AID 693; in the data active means inhibition above about 34%, passing the limit was not always enough
Target sequence (P53350 whole entry, looked up): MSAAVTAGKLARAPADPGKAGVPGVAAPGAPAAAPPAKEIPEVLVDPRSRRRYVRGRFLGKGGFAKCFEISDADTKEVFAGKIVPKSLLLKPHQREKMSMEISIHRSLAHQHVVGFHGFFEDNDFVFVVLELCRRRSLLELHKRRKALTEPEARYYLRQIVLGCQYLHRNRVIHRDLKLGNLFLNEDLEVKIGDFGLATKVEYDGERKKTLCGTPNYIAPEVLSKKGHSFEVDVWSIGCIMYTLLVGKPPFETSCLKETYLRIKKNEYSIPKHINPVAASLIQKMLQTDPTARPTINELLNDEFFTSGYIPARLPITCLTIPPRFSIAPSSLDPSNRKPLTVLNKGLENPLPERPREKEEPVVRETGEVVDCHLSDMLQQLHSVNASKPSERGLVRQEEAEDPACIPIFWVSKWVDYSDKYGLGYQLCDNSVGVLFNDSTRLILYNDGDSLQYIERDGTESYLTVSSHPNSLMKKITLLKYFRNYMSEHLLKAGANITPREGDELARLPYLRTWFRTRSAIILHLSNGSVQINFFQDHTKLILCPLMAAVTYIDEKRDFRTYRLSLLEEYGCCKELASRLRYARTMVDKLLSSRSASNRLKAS
CD11b adhes inh: blocks human CD11b/CD18 adhesion to fibrinogen | inhibition, % at 10 µM | K562 CD11b/CD18 adhesion to fibrinogen, ATPlite luminescence; Mn2+ added to activate the integrin | 0.54% of 93,000 active;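 active means primary inhibition of 50% or more at 10 µM, then 40% or more on retest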
Calb biofilm kill: kills Candida albicans biofilms. C. albicans biofilm + clotrimazole, Alamar Blue. inhibition, % at 6 µM. 0.14% of 85,000 active. AID 834;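 active means inhibition above 20%; inactive means inhibition below 20%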;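 further: preformed 24 hr biofilms exposed to compound for 48 hr; 0% = biofilm without compound and 100% = blank killed by clotrimazole plus chlorhexidine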
CD11b adhes enh: CD11b/CD18-fibrinogen binding enhancement; 0.07% of 93,000 active; K562 CD11b/CD18 adhesion to fibrinogen, ATPlite luminescence; activation, % at 10 µM;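 active means 10 µM primary screen giving 50% or more activity, confirmed by 40% or more on retest at that dose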
PLK1 kinase inh: PLK1 (human) kinase inhibition; P53350; recombinant PLK1 kinase, TR-FRET peptide phosphorylation; inhibition, % at 10 µM; 0.53% of 97,000 active;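 active means inhibition of 50% or more in the single-concentration screen; inactive means inhibition below 50%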;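 further: 0% = DMSO max control and 100% = H-89 dihydrochloride min control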
Numbers without * were called inactive; . = no result given. Most compounds without a hit are left out; they make up all but 1.1% or so of the library.

SMILES | Plk1 PBD FP | CD11b adhes inh | Calb biofilm kill | CD11b adhes enh | PLK1 kinase inh
COc1ccc(C(c2c(C)[nH]n(-c3ccccc3)c2=O)c2c(C)[nH]n(-c3ccccc3)c2=O)cc1OC | . | 52* | . | -4 | .
Cc1cccc(OCc2nnc(NC(=O)Cc3cccs3)s2)c1 | 4 | . | 7 | . | -9
O=C(Nc1ccc2c(c1)OCCO2)c1coc2ccccc2c1=O | . | 52* | . | -6 | .
CCn1cc(C(=O)O)c(=O)c2cc(F)c(N3CCNCC3)nc21 | . | . | 22* | . | .
O=C(Nc1ccccc1)Nc1cc(Cl)cc(Cl)c1 | 16 | 56* | -4 | -4 | 6
CCN(CC)S(=O)(=O)c1ccc2c(c1)C(=NO)c1cc(S(=O)(=O)N(CC)CC)ccc1-2 | 20 | . | -2 | . | -21
Cc1ccc(C(=O)/C=C/c2ccc3c(c2)OCO3)o1 | -33 | 16 | . | -8 | 64*
O=C(NCCCN1CCOCC1)C1CC(=O)N(CCc2ccccc2)C1 (stereo not given) | -14 | -38 | . | -7 | -6
COc1cc(-c2nnc(SCC3(c4ccc(Br)cc4)OCCO3)o2)cc(OC)c1OC | 22 | 4 | . | 3 | -10
O=C(Nc1ccc(-n2nncc2-c2ccco2)cc1)c1cc2ccccc2oc1=O | -9 | -7 | 0 | 168* | -4
CCC(C)n1c(NC(=O)c2ccccc2)c(C#N)c2nc3ccccc3nc21 (stereo not given) | -8 | . | 9 | . | -12
CCOc1ccc(-c2csc(N)c2C(=O)OC)cc1 | 15 | 10 | 12 | -2 | -4
CN(C)S(=O)(=O)c1ccc(C(=O)Nc2ccc(F)cc2F)cc1 | -8 | -1 | 9 | 0 | 66*
Cc1ccc(NC(=O)CN(C)S(=O)(=O)c2cccc3cccnc23)cc1 | -3 | -15 | 23* | -1 | 2
CSc1nc2ccc(S(=O)(=O)N(C)C)cc2s1 | -12 | -6 | 4 | -4 | -3
O=C(CSc1ccc2ccccc2c1)Nc1ccncc1 | 8 | 86* | . | -5 | 1
CCOc1ccc(C2CC(=O)NC(SC)=C2C#N)cc1 (stereo not given) | -1 | 0 | -2 | -2 | -15
COc1ccc(CNC(=O)c2csc(Cc3ccc(OC)cc3)n2)cc1 | 1 | . | . | . | -8
O=S(=O)(c1ccc(Cl)s1)N1CCCc2cccc(O)c21 | -20 | 5 | . | 4 | -12
Cc1cc(/C=N/n2cnnc2)c(C)n1-c1ccc(OCc2ccc(Cl)cc2Cl)cc1 | -6 | 99* | -5 | -8 | -5
CCCN1CCCc2cc(CN(CCCN3CCOCC3)C(=O)Nc3ccc(OCC)cc3)ccc21 | 11 | 65* | -2 | 0 | 3
COCCn1c(C)cc(C(=O)CSc2cc(C)c3ccc(OC)cc3n2)c1C | . | 9 | . | 6 | .
Fc1ccc(CSc2nc3ccccc3[nH]2)c2ccccc12 | -13 | 77* | 1 | -8 | 0
Cc1ccc(Nc2nnc(SCC(=O)Nc3ccc(S(=O)(=O)N4CCOCC4)cc3)s2)cc1 | 8 | 52* | 1 | -2 | -7
CCOC(=O)C1=C(CSc2nc(CC)c(C)cc2C#N)OC(N)=C(C#N)C1c1ccccc1 (stereo not given) | 21 | -1 | 4 | 4 | -8
SMILES | Plk1 PBD FP | CD11b adhes inh | Calb biofilm kill | CD11b adhes enh | PLK1 kinase inh
Cc1ccc(C(C#N)c2ccc(C(=O)c3ccc(F)cc3)cc2)cc1 (stereo not given) | -20 | 95 | 1 | -6 | 1
CCN=c1scc(C)n1/N=C/c1ccc(O)c(O)c1O | -9 | 3 | . | -1 | 55*
C#CCSc1nnc(-c2c[nH]c3ccccc23)n1C | . | 4 | 2 | -4 | .
Cc1ccc(C(=O)CC(C(=O)O)c2cn(CCC#N)c3ccccc23)cc1 (stereo not given) | 7 | -7 | 13 | 3 | -15
COc1ccccc1C(=O)Oc1ccc(C(C)C)cc1 | 15 | 23 | 58* | 2 | 0
O=C(CC(=O)c1ccccc1)Nc1cccnc1Cl | . | -17 | . | -3 | .
COc1ccc(C(=O)/C=C/c2ccc(OC)c(Cn3nnc4ccccc43)c2)cc1 | . | 14 | . | 21 | .
CCOCC(=O)Nc1nnc(SCCOC)s1 | -1 | -3 | 8 | 12 | 52*
CCOc1cc(CNc2ncnc3nc[nH]c23)ccc1OC | . | 6 | 12 | 0 | .
Cn1c(=O)c2c(nc(SCC(=O)N(C3CCCCC3)C3CCCCC3)n2C)n(C)c1=O | -9 | . | 5 | . | -7
Cc1cccnc1Nc1nc(-c2ccc(O)cc2O)cs1 | 15 | -6 | 10 | -2 | 10
COc1ccccc1OCCCCCc1c(C)n[nH]c1C | -12 | 62* | 5 | -8 | -9
CCOC(=O)N1CCN(C(=O)C2CCN(Cc3nc(-c4ccccc4C)oc3C)CC2)CC1 | 13 | -6 | 7 | 6 | 68*
CCOc1ccc(S(=O)(=O)NCc2ccncc2)cc1 | -11 | 98* | 4 | -7 | 9
CC1CCC(C(C)C)C(OC(=O)Cn2c(-c3ccccc3)[n+](C)c3ccccc32)C1 (stereo not given) | . | 99* | . | -7 | .
COc1cc2cc3c(N)c(C(=O)Nc4sc(C)c(C)c4C#N)sc3nc2cc1OC | -11 | . | . | . | -10
C=CCNC(=O)NC(=O)COC(=O)c1cccnc1SC | 6 | -7 | 1 | -5 | -3
COc1ccc(/C=N/c2oc(-c3ccccc3)cc2C#N)cc1OC | 12 | -6 | . | 1 | -10
CC1C(c2ccccc2)N(C)C(c2ccccc2)C(C)C1(O)C#Cc1ccccc1 (stereo not given) | . | 25 | . | -1 | .
CCCCn1c(NC(=O)c2ccccc2)c(C#N)c2nc3ccccc3nc21 | 1 | 99* | . | -10 | 3
N#CC(c1ccc(F)cc1)c1ccc(C(=O)c2ccc(F)cc2)cc1 (stereo not given) | -1 | 87* | 1 | -5 | -11
S=C(NCc1ccccc1)NCc1ccc2c(c1)OCO2 | . | 0 | . | 7 | .
N#C/C(=C/c1ccc(N2CCCC2)c([N+](=O)[O-])c1)c1nc2ccccc2[nH]1 | -40 | . | . | . | -6
CCc1cc2c(=O)[nH]cnc2s1 | -7 | . | 6 | . | -7
O=C(CSc1nnc2c(n1)[nH]c1ccccc12)Nc1ccc2c(c1)OCO2 | -20 | 5 | . | 21 | -8
SMILES | Plk1 PBD FP | CD11b adhes inh | Calb biofilm kill | CD11b adhes enh | PLK1 kinase inh
O=S(=O)(Nc1nc2ccccc2nc1NCc1ccco1)c1ccc(Cl)cc1 | 0 | . | 4 | . | -7
Cc1cccc(NC(=O)CSc2ncnc3nc[nH]c23)c1 | 21 | . | . | . | 55*
Cc1cccc(S(=O)(=O)C(C#N)c2nc3ccccc3nc2N2CCOCC2)c1 (stereo not given) | -23 | 58* | -2 | 0 | -3
COc1ccc(-n2ncc3c(N4CCC(C)CC4)ncnc32)cc1 | . | . | 3 | . | .
O=C(CN(C1CCCCC1)C1CCCCC1)N1CCc2ccccc2C1 | 7 | -4 | . | -4 | -13
Cc1oc(-c2ccc(Cl)cc2)nc1CS(=O)CC(=O)NCCN1CCCC1 (stereo not given) | -2 | -15 | -6 | -2 | 60*
Cc1ccc(S(=O)(=O)NC(=O)c2cc(C)n(-c3ccc(N(C)C)cc3)c2C)cc1 | . | 37 | . | -3 | .
O=C(OCC#CCSc1nnc(-c2ccncc2)o1)c1cccs1 | -11 | 0 | 3 | -3 | 54*
COc1cccc(COc2ccccc2C2Nc3ccc(Br)cc3C(=O)N2NC(=O)c2ccncc2)c1 (stereo not given) | -16 | . | . | . | -8
Cc1cccc2c1N(C(=O)c1ccco1)C(C)(C)c1ssc(=S)c1-2 | 10 | . | . | . | -7
